Screening data from PubChem BioAssay.
This is a sample that favours compounds with a hit; in the whole collection about 4.6% have one here.
Tau fluor cs: counter-screen for tau fibril formation inhibitors; tau K18 P301L Alexa594 fluorescence, heparin fibrillization; Potency, µM (titrated, usually from 57.7 µM); 0.93% of 280,000 active; AID 1463; further: nearly all actives have a fitted effect of over 55% in size
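Human K18 P301L tau (15 uM unlabeled plus 0.24 uM Alexa 594-labeled, final) in 100 mM sodium acetate pH 7 was mixed with compound and 20 uM heparin and incubated 6 hr at 37 C.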
TRb SRC2 PPI: inhibitors of human thyroid hormone receptor beta-SRC2 interaction | P10828 | TRbeta-SRC2 peptide binding, fluorescence polarization; receptor liganded with 1 µM T3 | Potency, µM (doses to about 106 µM), most hits filed as inhibitors | 0.065% of 280,000 active; further: nearly all actives have a fitted effect of over 50% in size
Target sequence (P10828 whole entry, looked up): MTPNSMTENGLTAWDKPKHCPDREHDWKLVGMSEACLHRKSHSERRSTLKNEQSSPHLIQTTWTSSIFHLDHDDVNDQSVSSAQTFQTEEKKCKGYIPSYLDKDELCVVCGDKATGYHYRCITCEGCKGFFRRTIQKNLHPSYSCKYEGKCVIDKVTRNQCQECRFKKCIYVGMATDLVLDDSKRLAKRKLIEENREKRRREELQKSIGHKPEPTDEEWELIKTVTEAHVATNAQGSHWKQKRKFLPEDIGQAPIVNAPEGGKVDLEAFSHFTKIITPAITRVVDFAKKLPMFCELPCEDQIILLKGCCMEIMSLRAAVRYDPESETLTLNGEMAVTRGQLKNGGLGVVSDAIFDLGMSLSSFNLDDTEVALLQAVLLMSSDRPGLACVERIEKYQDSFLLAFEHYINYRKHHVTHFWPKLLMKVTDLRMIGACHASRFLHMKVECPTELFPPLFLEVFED
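Polarization signal, normalized between peptide-alone and full complex controls, measured compound effects on T3-liganded human TRb LBD (0.6 uM) binding 20 nM Texas Red SRC2 peptide after 5 hr.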
Tau fibril FP: inhibitors of human tau fibril formation; P10636; K18 P301L tau heparin fibrillization, Alexa594 FP, 6 h; Potency, µM (highest dose often 57.7 µM), actives largely listed as inhibitors; 0.39% of 280,000 active; AID 1468; further: nearly all actives have a fitted effect of over 55% in size
Target sequence (P10636 561-689 P618L limits assumed): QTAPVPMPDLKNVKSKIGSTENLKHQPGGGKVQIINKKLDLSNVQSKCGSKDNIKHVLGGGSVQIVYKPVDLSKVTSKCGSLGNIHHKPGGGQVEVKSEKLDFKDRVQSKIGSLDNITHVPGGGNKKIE
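Read-out: fluorescence polarization of Alexa 594-labeled tau (0.24 uM), 555 nm excitation, 632 nm emission. Mixtures held 15 uM unlabeled K18 P301L, compound and 20 uM heparin, pH 7 acetate buffer, incubated 6 hr at 37 C.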
Tau ThT inhib: blocks human tau fibril formation measured by thioflavin T; P10636; recombinant tau K18 P301L (four-repeat tau fragment), heparin-induced fibrillization, ThT fluorescence; Potency, µM (series often up to 57.4 µM), most hits filed as inhibitors; 2.1% of 270,000 active; AID 1460; further: nearly all actives have a fitted effect of over 55% in size
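In this qHTS, human K18 P301L tau is incubated with compound and heparin for 6 hr at 37 C, and Thioflavin T fluorescence then reports fibril load.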
TexasRed fluor: counter-screen for TRb-SRC2 inhibitors: fluorescence interference; TRb/SRC2 Texas Red total fluorescence interference; Potency, µM (doses to about 106 µM); 0.29% of 280,000 active; active means well fitted curve in either direction with a large enough effect; inconclusive means small, poorly fitted or top-dose-only effect
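Human TRβ ligand-binding domain (0.6 uM) and Texas Red SRC2 peptide (20 nM) in Tris buffer with 1 uM T3 and 5% DMSO were incubated with pinned compound for 5 hr at ambient temperature. Total fluorescence was computed as S + 2P (555/632 nm).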
PNC assembly inh: blocks assembly of the perinucleolar compartment | PC3M PTB-GFP, PNC prevalence imaging, 16 h; stronger effect = lower value | activity change (PNC), negative = inhibition, % at 10 µM | 3.1% of 140,000 active;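 active means readout at or below -70, meaning at least 70% loss of cells showing the perinucleolar compartment, a nuclear body marking cancer cells; inconclusive means readout between -30 and a set limit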
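Compounds are pinned in duplicate onto adhered PC3M cells stably expressing GFP-tagged PTB and incubated 16 h at 37 C. Cells are then fixed, nuclei stained with Hoechst, and PNC-positive cells counted.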
Hits are given with their value; . = inactive; ? = inconclusive; / = no result shown; [ ] = remark or other dose. Unless noted, the call rests on the fitted dose curve; in most records, active means well fitted curve in the direction sought with a large enough effect; inconclusive means small, poorly fitted or top-dose-only effect, or another doubt; inactive means no such curve, though single readings can be large; an effect the other way counts as inactive or inconclusive.

SMILES | Tau fluor cs | TRb SRC2 PPI | Tau fibril FP | Tau ThT inhib | TexasRed fluor | PNC assembly inh
COc1cc(CNc2ccc(N3CCN(C(C)=O)CC3)cc2)ccc1OCc1ccccc1 | ? | . | . | 4µM | . | /
COc1ccc(C(=O)NNC(=O)Cn2nnc(-c3ccc(OC)c(OC)c3)n2)cc1 | . | . | . | ? | . | /
Nc1[nH]nc2nc3ccccc3cc12 | . | . | . | ? | . | /
O=C(Nc1cccc(Cl)c1)c1cc(-c2ccc3c(c2)OCCO3)on1 | . | . | ? | ? | 10µM[quencher] | /
NN/C(=C\[N+](=O)[O-])Nc1ccc(Cl)cc1 | ? | . | . | 16µM | . | /
CCOc1ccc(C(=O)/C=C/c2cn(CN3CCN(C)CC3)c3ccccc23)cc1 | 13µM[quencher] | . | . | ? | . | .
COc1ccc(N2CSC3=C(C#N)C(c4cc(OC)c(OC)cc4OC)CC(=O)N3C2)c(OC)c1 (stereo not drawn) | ? | . | 13µM | 8.9µM | . | .
COCCNC(=O)Cn1nc(C(F)(F)F)cc1C | . | . | . | . | . | ?
CC(=O)N(C(C)=O)c1c(C#N)c(C)n(-c2ccccc2)c1C(=O)c1ccccc1 | . | . | . | . | . | -92.5
Cc1nn(CCCC(=O)Nc2cc(Oc3ccccc3)cc([N+](=O)[O-])c2)c(C)c1[N+](=O)[O-] | 10µM[quencher] | . | . | . | . | .
O=C(Nc1cccnc1Cl)c1ccc2c(Cl)c3c(nc2c1)CCC3 | . | . | ? | . | . | /
Oc1ccc(/C=N/Nc2ccnc3cc(Cl)ccc23)cc1O | 15.8µM[quencher] | . | . | 10µM | . | /
CCn1c(CNc2ccc(C(=O)O)cc2)nc2ccccc21 | . | . | . | . | . | -109
O=C(c1ccc(Cl)c([N+](=O)[O-])c1)N(Cc1cccc(Cl)c1)C1CCS(=O)(=O)C1 (stereo not drawn) | . | . | . | . | 112µM[quencher] | .
COC(=O)C1=C(O)/C(=C\c2cc(C)n(-c3ccccc3F)c2C)N=C1C | . | . | . | ? | . | /
Cc1cccc2cc(CN(CCN(C)C)C(=S)Nc3ccccc3)c(=O)[nH]c12 | . | . | . | . | . | -99
COc1ccc(/C(C#N)=C/c2c(-c3ccc(Cl)cc3)nc3c(C)cccn23)cc1 | . | . | . | . | . | .
CC1=C(C)/C(=N\OS(=O)(=O)c2ccc(C)cc2)C=CC1=O | ? | . | 16µM | 10µM | . | ?
Cc1ccc(C)c(SCC(=O)OCC(=O)NCc2ccccc2)c1 | . | . | . | . | . | /
O=C(Nc1cc(Cl)cc(Cl)c1)c1ccc(F)c(S(=O)(=O)NCc2ccccc2Cl)c1 | ? | . | 8.9µM | . | . | /
O=[N+]([O-])c1cc(Cl)ccc1N1CCN(c2ccccc2O)CC1 | 16µM[quencher] | . | . | 14µM | . | /
CN(C)S(=O)(=O)c1cccc(NC(=O)COC(=O)CCOc2ccccc2)c1 | . | . | . | . | . | /
Cc1cc(C(=O)OCC(=O)Nc2sc3c(c2C#N)CCC(C)C3)c2ccccc2n1 (stereo not drawn) | . | . | . | ? | . | .
Cc1onc(-c2c(F)cccc2Cl)c1C(=O)NCCc1ccc(S(N)(=O)=O)cc1 | . | . | . | . | . | -95
CCOC(=O)c1sc(NC(=O)COC(=O)Cn2cnc3ccccc32)c(C(=O)OCC)c1C | . | . | . | . | . | -97
SMILES | Tau fluor cs | TRb SRC2 PPI | Tau fibril FP | Tau ThT inhib | TexasRed fluor | PNC assembly inh
CC1(C)OCC(CSC2=C(SCC3COC(C)(C)O3)C(=O)c3ncccc3C2=O)O1 (stereo not drawn) | ? | . | 1.8µM | 1µM | . | /
COc1ccc(NCC(=O)N/N=C/C=C/c2ccccc2[N+](=O)[O-])cc1 | . | . | . | ? | . | /
O=C(Nc1ccccc1Cl)N1CCN(C/C=C/c2ccccc2)CC1 | . | . | . | . | . | -91
CC(C)(C)c1ccc(Oc2ccc(NC(=O)C3CC=CCC3C(=O)O)cc2)cc1 (stereo not drawn) | . | . | . | . | . | /
CCc1cc(/C(Cc2ccc3ccccc3n2)=N\O)c(O)cc1O | 22µM[quencher] | . | . | . | . | .
Nc1c(S(=O)(=O)O)cc(Nc2ccc(Nc3nc(Cl)nc(Nc4ccc(S(=O)(=O)O)cc4)n3)c(S(=O)(=O)O)c2)c2c1C(=O)c1ccccc1C2=O | 2.8µM[quencher] | . | 10µM | 4µM | 22µM[quencher] | /
CC1=CS(=O)(=O)CC1Sc1ncn[nH]1 (stereo not drawn) | . | . | . | . | . | -100
Cc1ccc(/C=c2\sc3nc(-c4ccco4)nn3c2=O)o1 | . | . | ? | 18µM | . | ?
COc1ccc(NC(=O)C2CCCN2C(=O)Nc2cccc(F)c2)cc1 (stereo not drawn) | . | . | . | . | . | /
O=C1Nc2ccccc2Oc2cc([N+](=O)[O-])cc(Oc3ccccc3)c21 | ? | . | . | ? | . | .
CCc1ccc(-c2nc3cc(NC(=O)c4ccc(C)c(C)c4)ccc3o2)cc1 | . | . | . | ? | . | /
O=[N+]([O-])c1ccccc1NC(=S)N/N=C/c1ccc(O)c(O)c1 | ? | . | . | 5.6µM | . | /
Cc1ccc(C(=O)N/C(=C\c2ccc(-c3ccc(Cl)cc3)o2)C(=O)NCCCN(C)C)cc1 | . | . | . | ? | . | /
CCCCCCn1c(NCC)nc2c1c(=O)[nH]c(=O)n2C | . | . | . | . | . | -93
Cc1cc(Nc2ccc(F)c(F)c2)nc(-c2ccccc2O)n1 | . | . | ? | . | . | /
CCOC(=O)CSc1nc2cc(OCC)ccc2cc1C#N | . | . | . | 15.8µM | . | .
COc1ccc(-c2cc(C3CCN(c4ccc(C(C)=O)cc4[N+](=O)[O-])CC3)[nH]n2)cc1 | ? | . | . | 3.55µM | . | .
O=C(NCCO)c1ccc2c3n(nc2c1)-c1ccccc1CO3 | . | . | . | . | . | /
Cc1nn(C)cc1CNC(=O)c1cnn2c1NC(c1ccc(Br)cc1)CC2C(F)(F)F (stereo not drawn) | . | . | . | . | . | .
Cc1onc(-c2c(F)cccc2Cl)c1C(=O)Nc1ccc(S(=O)(=O)Nc2ncccn2)cc1 | . | . | . | . | . | -123
COc1ccc(/C=N/Nc2nc(C)c([N+](=O)[O-])c(N(C)c3ccccc3)n2)cc1OC | . | . | . | ? | . | ?
Cc1ccc(-c2cc(-c3ccc(Cl)cc3)c(C#N)c(N)n2)o1 | . | . | . | ? | . | .
COc1ccc(NC(=O)c2ccc3c(c2)N(Cc2cccc(Cl)c2)C(=O)c2ccccc2S3=O)cc1Cl (stereo not drawn) | . | . | ? | . | . | /
CCOc1cc(CNc2ccc(C(=O)O)cc2)ccc1OCc1ccccc1 | . | . | . | ? | ? | /
COc1ccc(NC(=O)c2ccc(NCCCN3CCOCC3)c([N+](=O)[O-])c2)cc1 | . | . | . | 16µM | . | ?
CC(C)(C)Nc1nc(Oc2ccc(=O)n(-c3ccccc3)n2)nc(N2CCOCC2)n1 | . | . | . | . | . | ?
